In all, about 5,500 compounds went through this assay and about 2,000 (36%) were called active. Another 18% or so got no clear call; they are omitted. Rule as the data show it: active = normalized growth mostly below about 0.91 (no sharp cut-off); inconclusive = no clear call, values can overlap the other calls; inactive = mostly above about 0.92. This is one part of the list.
Test: chemical genetic growth profiling, strain panel (AID 1159580);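 also: tested at 20 µM; growth read once vehicle control cultures reached saturation at 30 °C; 1 = growth at the plate median or of vehicle wells; lower values mean less growth of the strain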
Conditions: growth OD

Measured: normalized growth

Cc1cc(C)cc(OCC2CNC(=O)O2)c1 (configuration not stated)
inactive: S. cerevisiae deletion strains, locus YJR075W, strain HOC1, active compounds read low 1.01 | S. cerevisiae deletion strains, locus YKL009W, strain mrt4, active compounds read low 1.02 | S. cerevisiae deletion strains, locus YKL068W, active compounds read low 1.02 | S. cerevisiae deletion strains, locus YKL085W, strain MDH1 (second series), active compounds read low 1.01 | S. cerevisiae deletion strains, locus YKL085W, strain MDH1, active compounds read low 1.01 | S. cerevisiae deletion strains, locus YKL160W, strain elf1, active compounds read low 0.973 | S. cerevisiae deletion strains, locus YKL190W, strain CNB1, active compounds read low 1.01 | S. cerevisiae deletion strains, locus YKR001C, strain vps1, active compounds read low 1.01 | S. cerevisiae deletion strains, locus YKR026C, strain gcn3, active compounds read low 0.978 | S. cerevisiae deletion strains, locus YKR091W, strain srl3, active compounds read low 0.985 | S. cerevisiae deletion strains, locus YLL001W, strain dnm1, active compounds read low 0.976 | S. cerevisiae deletion strains, locus YLL026W, active compounds read low 0.988 | S. cerevisiae deletion strains, locus YLL041C, strain sdh2, active compounds read low 0.972 | S. cerevisiae deletion strains, locus YLR027C, strain aat2, active compounds read low 0.985 | S. cerevisiae deletion strains, locus YLR039C, strain RIC1, active compounds read low 1.04 | S. cerevisiae deletion strains, locus YLR058C, strain SHM2, active compounds read low 1.01 | S. cerevisiae deletion strains, locus YLR102C, strain apc9, active compounds read low 1.02 | S. cerevisiae deletion strains, locus YLR113W, strain HOG1, active compounds read low 1.03 | S. cerevisiae deletion strains, locus YLR221C, strain rsa3, active compounds read low 0.966 | S. cerevisiae deletion strains, locus YLR258W, strain gsy2, active compounds read low 0.981 | S. cerevisiae deletion strains, locus YLR262C, strain YPT6 (second series), active compounds read low 0.962 | S. cerevisiae deletion strains, locus YLR262C, strain YPT6, active compounds read low 1.07 | S. cerevisiae deletion strains, locus YLR268W, strain sec22, active compounds read low 1.01 | S. cerevisiae deletion strains, locus YLR320W, strain mms22, active compounds read low 0.978 | S. cerevisiae deletion strains, locus YLR330W, strain CHS5, active compounds read low 1.01 | S. cerevisiae deletion strains, locus YLR342W, strain FKS1 (second series), active compounds read low 1.02 | S. cerevisiae deletion strains, locus YLR342W, strain FKS1, active compounds read low 0.982 | S. cerevisiae deletion strains, locus YLR357W, strain rsc2, active compounds read low 1.01 | S. cerevisiae deletion strains, locus YLR370C, strain arc18, active compounds read low 0.963 | S. cerevisiae deletion strains, locus YLR371W, strain rom2, active compounds read low 1.02 | S. cerevisiae deletion strains, locus YLR384C, strain iki3, active compounds read low 0.973 | S. cerevisiae deletion strains, locus YLR418C, strain cdc73, active compounds read low 1.02 | S. cerevisiae deletion strains, locus YML016C, strain PPZ1, active compounds read low 1.01 | S. cerevisiae deletion strains, locus YML032C, strain rad52, active compounds read low 1.02 | S. cerevisiae deletion strains, locus YML120C, strain ndi1, active compounds read low 0.984 | S. cerevisiae deletion strains, locus YML124C, strain tub3, active compounds read low 1 | S. cerevisiae deletion strains, locus YMR058W, strain fet3, active compounds read low 0.95 | S. cerevisiae deletion strains, locus YMR078C, strain ctf18, active compounds read low 1.02 | S. cerevisiae deletion strains, locus YMR125W, strain sto1, active compounds read low 0.979 | S. cerevisiae deletion strains, locus YMR129W, active compounds read low 0.984 | S. cerevisiae deletion strains, locus YMR205C, strain PFK2, active compounds read low 0.97 | S. cerevisiae deletion strains, locus YMR223W, strain ubp8, active compounds read low 1.02 | S. cerevisiae deletion strains, locus YMR231W, strain pep5, active compounds read low 0.964 | S. cerevisiae deletion strains, locus YMR263W, strain SAP30, active compounds read low 1.01 | S. cerevisiae deletion strains, locus YMR307W, strain GAS1, active compounds read low 1.03 | S. cerevisiae deletion strains, locus YNL067W, strain RPL9B, active compounds read low 1.02 | S. cerevisiae deletion strains, locus YNL071W, strain lat1, active compounds read low 0.983 | S. cerevisiae deletion strains, locus YNL128W, strain TEP1, active compounds read low 1.01 | S. cerevisiae deletion strains, locus YNL153C, strain GIM3, active compounds read low 1 | S. cerevisiae deletion strains, locus YNL183C, strain NPR1, active compounds read low 0.98 | S. cerevisiae deletion strains, locus YNL209W, strain ssb2, active compounds read low 0.969 | S. cerevisiae deletion strains, locus YNL233W, strain BNI4, active compounds read low 1 | S. cerevisiae deletion strains, locus YNL248C, strain rpa49, active compounds read low 0.976 | S. cerevisiae deletion strains, locus YNL250W, strain rad50, active compounds read low 1.02 | S. cerevisiae deletion strains, locus YNL271C, strain bni1, active compounds read low 1.02 | S. cerevisiae deletion strains, locus YNL298W, strain CLA4, active compounds read low 1.02 | S. cerevisiae deletion strains, locus YNL307C, strain MCK1, active compounds read low 1.01 | S. cerevisiae deletion strains, locus YNL322C, strain KRE1 (second series), active compounds read low 0.975 | S. cerevisiae deletion strains, locus YNL322C, strain KRE1, active compounds read low 1.01 | S. cerevisiae deletion strains, locus YNR049C, strain mso1, active compounds read low 0.983 | S. cerevisiae deletion strains, locus YNR052C, strain pop2, active compounds read low 1.02 | S. cerevisiae deletion strains, locus YOL006C, strain TOP1, active compounds read low 1.03 | S. cerevisiae deletion strains, locus YOL012C, strain htz1 1.42 | S. cerevisiae deletion strains, locus YOL147C, strain pex11, active compounds read low 1.01 | S. cerevisiae deletion strains, locus YOR001W, strain rrp6, active compounds read low 0.984 | S. cerevisiae deletion strains, locus YOR061W, strain CKA2, active compounds read low 1.01 | S. cerevisiae deletion strains, locus YOR069W, strain VPS5, active compounds read low 1.02 | S. cerevisiae deletion strains, locus YOR070C, strain gyp1, active compounds read low 0.969 | S. cerevisiae deletion strains, locus YOR080W, strain dia2, active compounds read low 0.991 | S. cerevisiae deletion strains, locus YOR083W, strain WHI5, active compounds read low 0.986 | S. cerevisiae deletion strains, locus YOR106W, strain vam3, active compounds read low 0.978 | S. cerevisiae deletion strains, locus YOR136W, strain idh2, active compounds read low 1.01 | S. cerevisiae deletion strains, locus YOR144C, strain elg1, active compounds read low 1.01 | S. cerevisiae deletion strains, locus YOR184W, strain ser1, active compounds read low 1.03 | S. cerevisiae deletion strains, locus YOR231W, strain MKK1, active compounds read low 1.05 | S. cerevisiae deletion strains, locus YOR265W, strain rbl2, active compounds read low 0.975 | S. cerevisiae deletion strains, locus YOR270C, strain vph1, active compounds read low 0.939 | S. cerevisiae deletion strains, locus YOR290C, strain snf2, active compounds read low 0.982 | S. cerevisiae deletion strains, locus YOR316C, strain cot1, active compounds read low 1.02 | S. cerevisiae deletion strains, locus YPL051W, strain arl3, active compounds read low 0.979 | S. cerevisiae deletion strains, locus YPL055C, strain LGE1, active compounds read low 1.02 | S. cerevisiae deletion strains, locus YPL078C, strain atp4, active compounds read low 0.973 | S. cerevisiae deletion strains, locus YPL106C, strain sse1, active compounds read low 0.969 | S. cerevisiae deletion strains, locus YPL240C, strain hsp82, active compounds read low 0.979 | S. cerevisiae deletion strains, locus YPL241C, strain CIN2, active compounds read low 1.01 | S. cerevisiae deletion strains, locus YPL256C, strain CLN2, active compounds read low 1.1 | S. cerevisiae deletion strains, locus YPR119W, strain clb2, active compounds read low 1.01 | S. cerevisiae deletion strains, locus YPR141C, strain kar3, active compounds read low 1.02 | S. cerevisiae deletion strains, locus YPR163C, strain tif3, active compounds read low 1.01 | S. cerevisiae deletion strains, locus YPR167C, strain met16, active compounds read low 1.01 | S. cerevisiae deletion strains, strain wtn01, active compounds read low 1.01 | S. cerevisiae strains, strain wild type, active compounds read low 1.01

— PubChem BioAssay AID1159580 (chemical genetic matrix, 2015)
